Measured potencies and affinities stand elsewhere. Activity calls are given as the source filed them. No rule for the calls is given here.

The test is described as follows: HepG2 cell cytotoxicity, dose response, cytotoxicity control, plate reader, cherry-pick, antagonist series (AID 743416). The following applies: series mostly up to 26 µM.
Take `Cc1ccc(-n2[nH]c(=O)c(-c3ccccn3)c2C)cc1`: the molecule was called inactive. As for `Cc1ccc(S(=O)(=O)N(C)C[C@H]2Oc3c(cccc3N(C)C)C(=O)N([C@@H](C)CO)C[C@@H]2C)cc1`, the call was inactive. Take `O=C1CC(c2ccc3c(c2)OCO3)Sc2nc3ccccc3n21` (centres undefined): the call was inactive.

`Nc1ccc(-c2nc3ccc(N)cc3s2)cc1`: the molecule was classed as inactive. To `CC(=O)N1CCCCN2[C@H](CO)[C@H](c3ccc(-c4cccc(C)c4)cc3)[C@@H]2C1` belongs “inactive”. To `CCCc1nc(SCC(=O)N2CCC(Cc3ccccc3)CC2)c2c(=O)n(C)c(=O)n(C)c2n1` belongs “inactive”; to `Cc1cccc(-c2ccc([C@H]3[C@@H](CO)N4CCCCN(C(=O)c5ccc6c(c5)OCO6)C[C@@H]34)cc2)c1`, “inactive”; to `C[C@H](CO)N1C[C@H](C)[C@H](CN(C)C(=O)Nc2ccccc2)OCCCC[C@H](C)Oc2ccc(NC(=O)Nc3ccc4c(c3)OCO4)cc2C1=O`, “inactive”. As for `CC(=O)c1ccc(NC(=O)c2noc3c2CCC3)cc1`, the result was inactive. The value for `CN1c2ccc(-c3ccc(F)cc3)cc2[C@H]2[C@H](CCN2C(=O)Nc2ccc(F)cc2)[C@H]1CO` was “inactive”; that for `CCc1ccc2oc(-c3ccc(N)cc3)nc2c1` was “inactive”; that for `O=C(Nc1ccc(Cl)cc1)Nc1cccc(C(=O)O)c1` was “inactive”. Consider `CN(C)S(=O)(=O)c1cccc(NC(=O)COc2ccccc2C(=O)Nc2ccccc2)c1`, for which the outcome was inactive. On to `Cc1ccc(C#N)c(SCc2nnc(-c3ccc(Cl)cc3)o2)n1`, for which the call was inactive. `CCOc1ccc(C(=O)Nc2nnc(SCC(=O)NCC3CCCO3)s2)cc1` (centres undefined): the call was inactive. On to `c1ccc(-c2cn3c4c(sc3n2)CCCC4)cc1`, for which the result was inactive. For `O=C(c1ccccc1)N1CCSc2sccc2C1=O`, the molecule was classed as inactive.

As for `Cc1ccnc(NC(=O)CCC(=O)c2cccs2)c1`, the molecule was classed as inactive. The value for `CC(C)CCn1cnc2c(oc3nc4c(cc32)CCCC4)c1=O` was “inactive”; that for `Cc1ccccc1-c1ccc([C@H]2[C@@H](CO)N3CCCCN(S(=O)(=O)c4ccc(F)cc4)C[C@@H]23)cc1` was “inactive”. For `Cc1ccc2nc(-c3ccc(NC(=O)C4CCCO4)cc3)[nH]c2c1` (centres undefined), the call was inactive.

As to `Cc1ccc(S(=O)(=O)N2CCCCC2)cc1NC(=O)c1ccc2c(=O)n3c(nc2c1)CCCCC3`, the molecule was classed as inactive.

In the case of `CN1CCN(c2ccc(NC(=O)N3CCc4ccccc43)cc2)CC1`, the outcome was inactive. As for `CC1CCCN(c2ncnc3c2cnn3-c2ccc(Cl)cc2)C1` (centres undefined), the outcome was inactive.

With `C[C@H](CO)N1C[C@H](C)[C@H](CN(C)C(=O)Nc2cccc3ccccc23)OCCCC[C@H](C)Oc2ccc(NC(=O)CCC(F)(F)F)cc2C1=O`, the call was inactive.

For the molecule `Cc1csc(NC(=O)c2ccc(N3CCCC3=O)cc2)n1`, the molecule was called inactive. The value for `Cc1ccc(C(=O)Nc2ccc3c(c2)OCCO3)cc1` was “inactive”; that for `O=C(Cc1ccncc1)NCC[C@H]1CC[C@H](NC(=O)C2CCCC2)[C@H](CO)O1` was “inactive”; that for `CC(C)CCNC(=O)C(c1ccc(O)cc1)N(Cc1cccs1)C(=O)C1COc2ccccc2O1` (centres undefined) was “inactive”. As for `O=C(COC(=O)c1ccccc1C(=O)c1ccc(Cl)c([N+](=O)[O-])c1)NC1CC1`, the molecule was classed as inactive. As to `Cc1cc(C(=O)CSc2nnc3ccccn23)c(C)n1-c1ccccc1`, the call was inactive. Turning to `CCOc1ccc(C(=O)NCCc2ccccc2)cc1`, the molecule was called inactive. The value for `O=C(COc1ccc2c(c1)CCC2)Nc1ccccn1` was “inactive”; that for `COc1ccc(S(=O)(=O)N(C)C[C@@H]2OCCCC[C@H](C)Oc3ccc(NS(=O)(=O)c4ccc(Cl)cc4)cc3C(=O)N([C@@H](C)CO)C[C@@H]2C)cc1` was “inactive”. As for `Cc1ccc(Nc2nc3ccccc3s2)c(C)c1`, the molecule was classed as inactive.

For the molecule `COc1ccccc1N(Cc1ccccc1)S(=O)(=O)c1cccc(C(=O)Nc2cc(C)ccn2)c1`, the molecule was classed as inactive.

Regarding `Cc1ccc(S(=O)(=O)Nc2ccc3c(c2)CC(=O)N([C@H](C)CO)C[C@H](C)[C@H](CN(C)Cc2ccc(Cl)c(Cl)c2)O3)cc1`, the call was inactive. To `CN(C)c1cccc(C(=O)Nc2nc3ccccc3[nH]2)c1` belongs “inactive”; to `CO[C@@H]1CN(C)C(=O)c2cc(NC(C)=O)ccc2OC[C@@H](C)N(Cc2ccc(F)cc2)C[C@@H]1C`, “inactive”.

The values are drawn from PubChem BioAssay.
